High-throughput results from PubChem BioAssay.
HP1b chromo inh – HTS for Inhibitors of HP1-beta Chromodomain Interactions with Methylated Histone Tails. AID 540317, 2011. Chromobox protein homolog 1 (Homo sapiens), P83916. AlphaScreen HP1-beta / biotin-H3K9me3 peptide binding. Potency, µM (top dose mostly 114 µM), inactives show at the top dose activity change, negative = inhibition, actives largely listed as inhibitors. hit rate 0.56% among 390,000; note: nearly all actives have a fitted effect of over 70% in size
Target sequence (P83916 whole entry, looked up): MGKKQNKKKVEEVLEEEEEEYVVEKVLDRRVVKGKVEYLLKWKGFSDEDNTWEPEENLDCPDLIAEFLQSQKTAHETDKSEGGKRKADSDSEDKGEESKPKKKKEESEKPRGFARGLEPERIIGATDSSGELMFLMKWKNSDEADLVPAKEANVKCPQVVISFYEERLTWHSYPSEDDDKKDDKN
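Compound inhibition of the preformed complex between 50 nM HP1-beta and 50 nM biotinylated H3K9me3 peptide was read by AlphaScreen. Buffer was PBS pH 7.4 with 0.01% Tween-20. Incubations ran 30 min at room temperature, with 10 ug/mL donor/acceptor beads.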
JMJD2A Tudor inh – qHTS Assay for Inhibitors of JMJD2A-Tudor Domain; AlphaScreen JMJD2A-Tudor / H3K4me3 peptide binding; Potency, µM (titrated, usually from 114 µM), for the others: at the top dose activity change, negative = inhibition, usual class: inhibitors; hit rate 4.4% among 390,000; AID 504339, 2011; note: % is set by controls: 0 for no effect and ±100 for the full control effect; nearly all actives have a fitted effect of over 50% in size
BAZ2B inh – qHTS Assay for Inhibitors of BAZ2B; AlphaScreen BAZ2B-H3K14Ac peptide displacement; hit rate 4.4% among 360,000; Bromodomain adjacent to zinc finger domain protein 2B (Homo sapiens), Q9UIF8; Potency, µM (series often up to 114 µM), inactives show at the top dose activity change, negative = inhibition, hits mostly inhibitors; note: % is set by controls: 0 for no effect and ±100 for the full control effect; nearly all actives have a fitted effect of over 60% in size
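AlphaScreen luminescence quantifies BAZ2B engagement of H3K14Ac peptide; the protein and biotinylated peptide are both at 50 nM final, buffer PBS pH 7.4 with 0.01% Tween-20, all steps at room temperature.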
GLS inhibitor – qHTS for Inhibitors of Glutaminase (GLS). Glutaminase kidney isoform, mitochondrial (Homo sapiens), O94925. GLS enzymatic activity, qHTS titration. Potency, µM (doses to about 45.5 µM), without a hit: at the top dose activity change, negative = inhibition, usual class: inhibitors. hit rate 0.21% among 410,000. AID 624170, 2012; note: % is set by controls: 0 for no effect and ±100 for the full control effect
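Human kidney-isoform GLS in 45 mM KH2PO4 pH 8.2, 0.02% Tween-20, with compound, started with 1mM L-Glutamine (added stock). Glutamate oxidase/HRP/Amplex red coupled fluorescence read at start and after 30 min at RT.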
G9a inh – qHTS Assay for Inhibitors of Histone Lysine Methyltransferase G9a. G9a H3K9 monomethylation, AlphaScreen, 2 h. Potency, µM (top dose mostly 102 µM), for the others: at the highest dose activity, negative = inhibition, actives largely listed as inhibitors. hit rate 8.8% among 350,000. AID 504332, 2011; note: % is set by controls: 0 for no effect and ±100 for the full control effect; nearly all actives have a fitted effect of over 75% in size
Target sequence (Q96KQ7 913-1193 limits assumed): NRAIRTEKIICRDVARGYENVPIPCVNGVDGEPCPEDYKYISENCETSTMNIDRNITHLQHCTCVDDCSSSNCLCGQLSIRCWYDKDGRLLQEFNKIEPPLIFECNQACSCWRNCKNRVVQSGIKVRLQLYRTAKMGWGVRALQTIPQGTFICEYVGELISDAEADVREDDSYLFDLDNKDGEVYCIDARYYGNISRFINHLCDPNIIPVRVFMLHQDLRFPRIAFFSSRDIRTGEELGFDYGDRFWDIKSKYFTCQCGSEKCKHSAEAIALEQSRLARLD
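Step 1: enzyme (final 20 nM) with compound, 15 min RT. Step 2: substrate peptide 500 nM and SAM 20 uM, 2 h RT. Step 3: anti-H3K9me1 antibody and AlphaScreen beads, 10 min, then plate read.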
Active calls of the source: *; ? = inconclusive; nt = no result given; [ ] = remark or other dose. This is a sample that favours compounds with a hit; in the whole collection about 10% have one here. Calls come from the whole dose curve; as a rule, active = well fitted curve in the direction sought with a large enough effect; inconclusive = small, poorly fitted or top-dose-only effect, or another doubt; inactive = no such curve, though single readings can be large; an effect the other way counts as inactive or inconclusive. Potency is the fitted concentration of half-maximal effect.

SMILES | HP1b chromo inh | JMJD2A Tudor inh | BAZ2B inh | GLS inhibitor | G9a inh
CCOc1ccccc1/C=C(\C#N)C(=O)NC1CC1 | 36% | -6% | nt | -7% | nt
CN(C)c1ccc(CNc2nc(-c3ccco3)nn2S(C)(=O)=O)cc1 | 25% | -34% | ? | 0% | ?
COc1ccc(C(=O)N/N=C(/C)c2ccc(N3CCCCC3)cc2)cc1 | 8% | 50µM* | 2% | ? | 20%[59 µM]
CCCn1nnnc1NCc1ccccc1Cl | 31% | 0% | 7% | 1% | 12%
Cc1ccccc1NC(=S)Nc1cccc2cnccc12 | -18% | -22% | -13% | 5% | 1.8µM*
O=[N+]([O-])c1cc(Cl)ccc1N1CCOCC1 | 16% | -22% | ? | -12% | ?
c1ccc(Nc2nc(NCc3ccco3)c3ccccc3n2)cc1 | ? | 50µM* | ? | 1% | 50µM*
Cc1ccc(NC(=O)CN2C(=O)S/C(=C\c3cc(C)n(-c4cccc(C(=O)O)c4)c3C)C2=O)cc1 | -13% | 56µM* | 45µM* | 15% | nt
COc1ccc(C(=O)NC(=S)N(C)Cc2ccccc2)cc1Br | 24% | -21% | -4% | 2% | nt
CCOc1ccc(Cc2n[nH]c(=S)n2Cc2ccccc2)cc1 | -10% | 45µM* | -38% | -3% | 1.1µM*
Cc1ccccc1NS(=O)(=O)c1cc(S(C)(=O)=O)ccc1Cl | 22% | -13% | 4% | -11% | 2%[12.7 µM]
CC(C)(C)n1nc2c(c1NC(=O)Cc1ccc(Cl)cc1)CS(=O)(=O)C2 | 28% | 4% | 0% | 5% | 30%
CCc1ccc(NC(=O)Cn2nc(C(F)(F)F)c3c2CCCC3)cc1 | 45% | -5% | 1% | 2% | 4%[59 µM]
COc1cccc(N2CCN(Cc3nc(N)nc(Nc4ccccc4OC)n3)CC2)c1 | 18% | -27%[57.1 µM] | 50µM* | 26% | -5%[59 µM]
CO/N=C\CC(=O)Nc1ccc(Cl)cc1Cl | 3% | 14µM* | 7% | ? | 10%[59 µM]
COc1ccc(Cn2ccnc2SCC(=O)NC2CCCCC2)cc1 | 12% | -13% | -15% | 8% | nt
CCOc1ccc(/C=N/NC(=O)CN2CCSCC2)cc1 | ? | 2µM* | 50µM* | 9% | 10µM*
CCOC(=O)c1cc(C#N)c(Nc2ccccc2OC)nc1C(F)(F)F | 5% | -4% | -2% | 1% | 14%
O=C(CN1CC(=O)Oc2ccccc21)NCc1ccco1 | 6% | -28%[11.4 µM] | 45µM* | 61% | ?
CCc1ccc(CN(C(=O)c2oc3ccccc3c2C)C2CCS(=O)(=O)C2)cc1 (stereo not given) | 15% | -21% | -7% | -1% | -10%
Cc1cc(C)n(Cc2n[nH]c(=S)n2Cc2ccccc2)n1 | 44% | 22µM* | -5% | -1% | 16µM*
S=c1[nH]nc(-c2ccccn2)n1/N=C/c1ccco1 | 23% | 7.1µM* | 8.9µM* | -7% | nt
Cc1ccc2nc(SCC(=O)c3ccc4c(c3)NC(=O)CO4)[nH]c2c1 | 20% | -4% | -3% | 0% | nt
CC(C)(C)c1ccc(-c2nc(C#N)c(NCCCn3ccnc3)o2)cc1 | ? | ? | 35µM* | 3% | nt
C[C@@H]1CN([C@H](C)CO)S(=O)(=O)c2ccc(Br)cc2O[C@H]1CN(C)C(=O)Nc1cccc(F)c1 | nt | nt | nt | 1% | nt
SMILES | HP1b chromo inh | JMJD2A Tudor inh | BAZ2B inh | GLS inhibitor | G9a inh
Cc1ccc(NC(=O)CN2CC(C)SC2=NC2CCCCC2)cc1 (stereo not given) | 3% | -3% | 7% | 0% | 50µM*
COc1cc(C(CCN2CCOCC2)c2c(OC)cc(OC)c3c2OC(=O)CC3c2ccc(N(C)C)cc2)cc(OC)c1OC (stereo not given) | ? | 28µM* | 14µM* | 26% | -9%[12.7 µM]
CC(C)(C)NC(=S)NC(=O)C12CCC3CC(CC(C3)C1)C2 | 3% | ? | 71µM* | -3% | -34%
CCC(=O)Nc1ccc(-c2csc(NNC(C)=O)n2)cc1 | 24% | -8% | -27% | -27% | 14µM*
Cc1cccc(OCCCC(=O)Nc2nc3ccccc3[nH]2)c1 | 20% | -19% | -17% | 3% | 4%
CCOCCCNC(=O)c1ccc(Cn2c(=S)[nH]c3c([nH]c4ccc(OC)cc43)c2=O)cc1 | 15% | -26% | -2% | ? | ?
COc1cccc(/C=c2\sc3nc(-c4cccs4)nn3c2=O)c1OC | -19% | -21% | -24% | 0% | -42%[59 µM]
CC1CCC(C(C)C)C2=C1C(C#N)(C#N)C(C#N)(C#N)C(c1ccccc1)N2 (stereo not given) | ? | ? | ? | -15% | 7.1µM*
Cc1ccc(S(=O)(=O)NCc2n[nH]c(=S)n2C)cc1 | 23% | 7.9µM* | 6% | 21% | 32µM*
COc1ccc(C(=O)Nc2nc(C)c3cc4c(cc3n2)OCO4)cc1 | 42% | -5% | -4% | -11% | -4%
CN(C)CCCNC(=O)c1ccc(CN(c2ccccc2)S(C)(=O)=O)cc1 | 17% | -6% | -10% | ? | -6%[59 µM]
c1ccc(-c2nnc(SCc3ccncc3)o2)cc1 | nt | nt | nt | 6% | nt
CCc1ccccc1NC(=O)C1CCN(S(=O)(=O)c2ccccc2)CC1 | 28% | 5% | -2% | -9% | 2%[59 µM]
CCOC(=O)c1sc(=S)n(-c2ccc(F)c(F)c2)c1N | -39% | ? | 4% | -11% | ?
Cc1cc(CNC(=O)CC2C(=O)NCCN2CC(c2ccccc2)c2ccccc2)on1 (stereo not given) | 0% | -32% | 2% | 17% | nt
COc1ccc(C(=O)Nc2cccc(OC(=O)c3ccco3)c2)cc1 | -10% | -14% | 13% | 16% | 50µM*
COc1cc(NC(=O)Cn2cnc(S(=O)(=O)N3CCc4ccccc43)c2)cc(OC)c1OC | 35% | -5% | -20% | -7% | 8%[59 µM]
O=C(/C=C/c1ccc(F)cc1)N1CCCN(C(=O)/C=C/c2ccc(F)cc2)CC1 | 29% | -7% | 0% | -7% | 10%[59 µM]
Cc1cc(C)n2c(NC3CCCC3)c(-c3cccnc3)nc2n1 | nt | nt | nt | 19% | nt
CCOc1ccc(/C=N/NC(=O)c2ccncc2)cc1OC | nt | nt | nt | 15% | nt
Cc1cc(C)nc(SCC(=O)NN)n1 | 6% | -4% | 50µM* | 7% | 22µM*
Cc1ccc2c(nc3s/c(=C/c4cccs4)c(=O)n32)c1C | -13% | ? | nt | 8% | 7.9µM*
Nc1ncc(Br)cc1S(=O)(=O)Nc1cc(C(F)(F)F)cc(C(F)(F)F)c1 | 12%[57 µM] | -24% | -13% | 5% | nt
COc1ccc(-c2csc3ncnc(N4CCN(C(=O)c5ccco5)CC4)c23)cc1 | 56% | -19% | -34% | 2% | 50µM*
